# Laboratory results reported in PubChem BioAssay (Tox21).
# Results filed as inconclusive are left out. Unmarked numbers belong to inactive results. Calls of active or inactive are those of the source. Calls follow the shape of the dose curve; as a rule, active = well fitted curve in the direction sought with a large enough effect in the repeat runs; inconclusive = weak or mixed curves; inactive = no such curve, though single readings can be large; an effect the other way counts as inactive or inconclusive.
# System: not listed separately
# Test: qHTS assay to identify aromatase inhibitors - cell viability counter screen (AID 743084);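 also: cells stimulated with testosterone during compound exposure; nearly all actives have a fitted effect of over 55% in size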
# Conditions: MCF-7 aro ERE viability, CellTiter-Fluor, 24 h; series mostly up to 70.3 µM; activity change, negative = cytotoxicity: at the top concentration
# % is scaled to controls: 0 for no effect and ±100 for the full control effect.
SMILES,"activity change, negative = cytotoxicity",Potency
c1cc(CN2CCCCC2)cc(OCCCNc2nc3ccccc3s2)c1,-1.11%,
CC(C=O)Cc1ccc(C(C)C)cc1 (centres undefined),1.14%,
Cc1nccn1CC1CCc2c(c3ccccc3n2C)C1=O (centres undefined),,inactive
CC(C)(O)Cc1ccccc1,-6.86%,
CCOC(=O)[C@H](CCc1ccccc1)N[C@@H](C)C(=O)N1CCC[C@H]1C(=O)O,-2.62%,
COc1nc(C)nc(N)n1,13.9%,
C=C[Si](OC)(OC)OC,2.2%,
CC/C=C\C#N,-7.1%,
COC(=O)CCCCCCCCC(=O)OC,2.02% [at 95 µM],
C#CC(C)(O)CC(C)C (centres undefined),14.8%,
CCC(=O)/C=C/c1ccc(OC)cc1,-2.53%,
CN(C)CCOC(c1ccc(Cl)cc1)c1ccccn1 (centres undefined),7.88%,
NC(=O)c1ncn([C@@H]2O[C@H](CO)[C@@H](O)[C@H]2O)c1O,-4.27%,
CC(C)(C)CC(C)(C)N,3.36%,
CC(=O)c1ccc(C)cc1,14.8%,
Cc1cc(C)cc(OCC2CNC(=O)O2)c1 (centres undefined),12.4%,
NCC[C@H](O)C(=O)N[C@@H]1C[C@H](N)[C@@H](O[C@H]2O[C@H](CN)[C@@H](O)[C@H](O)[C@H]2O)[C@H](O)[C@H]1O[C@H]1O[C@H](CO)[C@@H](O)[C@H](N)[C@H]1O,16%,
Nc1ccc2cc(S(=O)(=O)O)ccc2c1,5.8%,
CN1[C@@H]2CC[C@H]1CC(NC(=O)n1c(=O)[nH]c3ccccc31)C2 (some centres undefined),-18.6%,

SMILES,"activity change, negative = cytotoxicity",Potency
Cc1onc(-c2ccccc2)c1-c1ccc(S(N)(=O)=O)cc1,12.4%,
CC(C)c1cccc(C(C)C)c1N,-2.52%,
CCC(=O)Nc1cccc(N)c1,16.2%,
Cn1ccc2cc3c(cc21)CCN3C(=O)Nc1cccnc1,-8.25%,
NC1CCN(c2cccc(Cl)n2)CC1,0.407%,
CC(C)CCOC(=O)CC(C)C,-3.44%,
CC1CCN(CCCC(=O)c2ccc(F)cc2)CC1,4.95%,
CC(C)(O)C(=O)c1ccc(OCCO)cc1,5.7%,
CC(C)=CC(=O)O,-4.28%,
Nc1cc(N)cc(C(=O)O)c1,-1.03%,
CC(=O)CCc1ccc(O)cc1,10.8%,
Nc1ccn(C2CO[C@H](CO)O2)c(=O)n1 (some centres undefined),-6.23%,
O=C(O)/C=C/c1ccc(/C=C/C(=O)O)cc1,-4.12%,
O=C(O)/C=C/c1ccc(Cn2ccnc2)cc1,-1.9% [at 32.5 µM],
CC12CCC(CC1=O)C2(C)C (centres undefined),12.7%,
OC[C@H]1O[C@@H]2O[C@H]3[C@H](O)[C@@H](O)[C@@H](O[C@H]4[C@H](O)[C@@H](O)[C@@H](O[C@H]5[C@H](O)[C@@H](O)[C@@H](O[C@H]6[C@H](O)[C@@H](O)[C@@H](O[C@H]7[C@H](O)[C@@H](O)[C@@H](O[C@H]8[C@H](O)[C@@H](O)[C@@H](O[C@H]9[C@H](O)[C@@H](O)[C@@H](O[C@H]1[C@H](O)[C@H]2O)O[C@@H]9CO)O[C@@H]8CO)O[C@@H]7CO)O[C@@H]6CO)O[C@@H]5CO)O[C@@H]4CO)O[C@@H]3CO,-9.99% [at 32.5 µM],
NC(CS)C(=O)O (centres undefined),13.5%,
C1=C\CC/C=C\CC/C=C\CC/1,12.6%,

# Target: Aryl hydrocarbon receptor (Homo sapiens) (UniProt P35869)
# Sequence (P35869 whole entry, looked up): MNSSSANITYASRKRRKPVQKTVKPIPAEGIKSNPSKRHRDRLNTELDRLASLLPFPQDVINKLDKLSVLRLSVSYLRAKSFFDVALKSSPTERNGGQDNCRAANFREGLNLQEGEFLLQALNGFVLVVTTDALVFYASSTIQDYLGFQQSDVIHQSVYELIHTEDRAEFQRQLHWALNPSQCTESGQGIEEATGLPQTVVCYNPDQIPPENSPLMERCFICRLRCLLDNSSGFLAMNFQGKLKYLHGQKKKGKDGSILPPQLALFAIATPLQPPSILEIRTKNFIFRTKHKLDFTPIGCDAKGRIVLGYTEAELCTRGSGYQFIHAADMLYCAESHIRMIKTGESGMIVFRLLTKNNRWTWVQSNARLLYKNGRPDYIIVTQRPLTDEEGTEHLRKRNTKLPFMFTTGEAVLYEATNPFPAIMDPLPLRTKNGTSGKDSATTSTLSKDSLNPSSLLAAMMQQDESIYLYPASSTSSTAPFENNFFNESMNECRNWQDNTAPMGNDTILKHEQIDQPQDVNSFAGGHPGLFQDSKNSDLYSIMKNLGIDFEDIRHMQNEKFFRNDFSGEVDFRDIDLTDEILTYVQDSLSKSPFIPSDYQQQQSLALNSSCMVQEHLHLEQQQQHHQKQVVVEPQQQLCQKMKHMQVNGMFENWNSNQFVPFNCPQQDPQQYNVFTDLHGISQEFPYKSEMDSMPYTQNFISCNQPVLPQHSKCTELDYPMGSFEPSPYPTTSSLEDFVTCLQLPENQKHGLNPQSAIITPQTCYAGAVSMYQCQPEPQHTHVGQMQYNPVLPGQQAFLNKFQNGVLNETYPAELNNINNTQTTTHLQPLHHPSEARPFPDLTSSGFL
# Test: qHTS assay to identify small molecule that activate the aryl hydrocarbon receptor (AhR) signaling pathway (AID 743085); also: nearly all actives have a fitted effect of over 15% in size; also: potency is read from the fitted curve at half-maximal effect;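 as to activation: HG2L7.5c1 human HepG2 liver cells with stably integrated DRE-driven firefly reporter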
# Conditions: HepG2 AhR-luc (HG2L7.5c1), luciferase, 24 h; series mostly up to 70.3 µM; activation: at the top concentration
# Procedure, shortened: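 Steps: seed HepG2-AhR-luc cells; allow 5 h at 37C; pin-transfer test compound or vehicle; incubate 24 h at 37C; add viability dye (30 min, 37C) and read fluorescence; add luciferase substrate (30 min, RT) and read luminescence.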
SMILES,Potency,activation
c1cc(CN2CCCCC2)cc(OCCCNc2nc3ccccc3s2)c1,26.6 µM (active),
Cc1nccn1CC1CCc2c(c3ccccc3n2C)C1=O (centres undefined),inactive,
CC(C)(O)Cc1ccccc1,,1.78%
CCOC(=O)[C@H](CCc1ccccc1)N[C@@H](C)C(=O)N1CCC[C@H]1C(=O)O,,-0.728%
C=C[Si](OC)(OC)OC,,-5.3%
CC/C=C\C#N,,-0.25%
COC(=O)CCCCCCCCC(=O)OC,,-1.7% [at 95 µM]
C#CC(C)(O)CC(C)C (centres undefined),,-0.203%
CCC(=O)/C=C/c1ccc(OC)cc1,,4.53%
CN(C)CCOC(c1ccc(Cl)cc1)c1ccccn1 (centres undefined),,-0.012%
NC(=O)c1ncn([C@@H]2O[C@H](CO)[C@@H](O)[C@H]2O)c1O,,-1.26%
NCC[C@H](O)C(=O)N[C@@H]1C[C@H](N)[C@@H](O[C@H]2O[C@H](CN)[C@@H](O)[C@H](O)[C@H]2O)[C@H](O)[C@H]1O[C@H]1O[C@H](CO)[C@@H](O)[C@H](N)[C@H]1O,,-0.199%
Nc1ccc2cc(S(=O)(=O)O)ccc2c1,,-0.752%
CN1[C@@H]2CC[C@H]1CC(NC(=O)n1c(=O)[nH]c3ccccc31)C2 (some centres undefined),,1.45%
Cc1onc(-c2ccccc2)c1-c1ccc(S(N)(=O)=O)cc1,,-0.0204%
CC(C)c1cccc(C(C)C)c1N,,-0.692%
CCC(=O)Nc1cccc(N)c1,,1.9%
Cn1ccc2cc3c(cc21)CCN3C(=O)Nc1cccnc1,0.335 µM (active),
NC1CCN(c2cccc(Cl)n2)CC1,,-3.57%
CC(C)(O)C(=O)c1ccc(OCCO)cc1,,0.951%
Nc1cc(N)cc(C(=O)O)c1,,2.62%
Nc1ccn(C2CO[C@H](CO)O2)c(=O)n1 (some centres undefined),,-2.56%
O=C(O)/C=C/c1ccc(/C=C/C(=O)O)cc1,,-0.202%
O=C(O)/C=C/c1ccc(Cn2ccnc2)cc1,,0.133% [at 32.5 µM]
CC12CCC(CC1=O)C2(C)C (centres undefined),,1.05%
NC(CS)C(=O)O (centres undefined),,-0.24%

# System: not listed separately
# Test: qHTS assay to identify small molecule that activate the aryl hydrocarbon receptor (AhR) signaling pathway - cell viability counter screen (AID 743086);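 also: HepG2 liver cells carrying the AhR DRE luciferase reporter; nearly all actives have a fitted effect of over 45% in size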
# Conditions: HepG2-AhR-luc viability, CellTiter-Fluor, 24 h; series mostly up to 70.3 µM; viability change, negative = cytotoxic: at the top concentration
# Procedure, shortened: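 HepG2-AhR-luc (HG2L7.5c1) cells, 4000/well, treated 24 h at 37 C with compound; viability measured as CellTiter-Fluor fluorescence after 30 min in the same wells as the luciferase read.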
row,SMILES,"viability change, negative = cytotoxic"
1,CC(C=O)Cc1ccc(C(C)C)cc1 (centres undefined),-1.37%
2,COc1nc(C)nc(N)n1,16.2%
3,CC(C)(C)CC(C)(C)N,0.981%
4,CC(=O)c1ccc(C)cc1,-3.77%
5,Cc1cc(C)cc(OCC2CNC(=O)O2)c1 (centres undefined),0.704%
6,CC(C)CCOC(=O)CC(C)C,0.336%
7,CC1CCN(CCCC(=O)c2ccc(F)cc2)CC1,-0.935%
8,CC(C)=CC(=O)O,-8.98%
9,CC(=O)CCc1ccc(O)cc1,-3.62%
10,OC[C@H]1O[C@@H]2O[C@H]3[C@H](O)[C@@H](O)[C@@H](O[C@H]4[C@H](O)[C@@H](O)[C@@H](O[C@H]5[C@H](O)[C@@H](O)[C@@H](O[C@H]6[C@H](O)[C@@H](O)[C@@H](O[C@H]7[C@H](O)[C@@H](O)[C@@H](O[C@H]8[C@H](O)[C@@H](O)[C@@H](O[C@H]9[C@H](O)[C@@H](O)[C@@H](O[C@H]1[C@H](O)[C@H]2O)O[C@@H]9CO)O[C@@H]8CO)O[C@@H]7CO)O[C@@H]6CO)O[C@@H]5CO)O[C@@H]4CO)O[C@@H]3CO,1.27% [at 32.5 µM]
11,C1=C\CC/C=C\CC/C=C\CC/1,0.634%
